Laboratory results reported in PubChem BioAssay (Tox21).
Inconclusive results are not listed. The source made the active and inactive calls. Unless noted, the call rests on the fitted dose curve.

Legend:
[1] = Nuclear factor erythroid 2-related factor 2/antioxidant responsive element (Nrf2/ARE) small molecule agonists: qHTS cell viability counter screen in human keratinocytes (AID 1919968; active means well fitted curve in the direction sought with a large enough effect in the repeat runs; an effect the other way counts as inactive or inconclusive; further: nearly all actives have a fitted effect of over 55% in size)
How it was run: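 After a 5 h attachment period, ARE-reporter keratinocytes were dosed with compounds in DMSO and then cultured 23 h at 37 C. Cell viability came from CellTiter-Fluor signal read after a further 1 h.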

[2] = biological target: Gonadotropin-releasing hormone receptor (Homo sapiens) (UniProt P30968); assay: Human gonadotropin-releasing hormone receptor (GnRHR) small molecule agonists, calcium flux assay in GnRHR-HEK293 cells (AID 1920063); further: nearly all actives have a fitted effect of over 35% in size
Sequence of Gonadotropin-releasing hormone receptor (Homo sapiens) (P30968 whole entry, looked up): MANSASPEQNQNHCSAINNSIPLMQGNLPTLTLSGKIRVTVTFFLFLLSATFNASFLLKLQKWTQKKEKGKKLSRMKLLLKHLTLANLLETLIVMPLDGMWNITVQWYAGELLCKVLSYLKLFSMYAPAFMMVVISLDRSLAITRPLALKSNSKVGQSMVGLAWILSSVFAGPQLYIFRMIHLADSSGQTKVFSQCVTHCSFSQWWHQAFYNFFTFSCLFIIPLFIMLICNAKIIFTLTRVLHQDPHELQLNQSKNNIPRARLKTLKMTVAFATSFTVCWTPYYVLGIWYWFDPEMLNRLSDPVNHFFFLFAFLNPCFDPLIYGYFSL
How it was run: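 We seeded human GnRHR-expressing HEK293 cells for 18 hours, loaded them with calcium dye for an hour at 37 C, added test compounds, and recorded fluorescence intensity kinetically for three minutes.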

[3] = G protein-coupled receptor (GPCR) small molecule agonists, calcium flux assay: HEK293 wild type cell line counter screen (AID 1920065)
How it was run: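 Calcium-sensitive dye, loaded 1 h at 37 C into cells cultured 18 h, reports compound-evoked calcium release as fluorescence (Ex/Em 480/540), measured over 3 min. Agonist mode; 15-point titrations, triplicate.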

[4] = p53 small molecule agonists, cell-based qHTS assay with human liver microsomes: qHTS cell viability counter screen (AID 1963579); further: nearly all actives have a fitted effect of over 45% in size
How it was run: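 Cells carrying the p53 response-element beta-lactamase reporter are treated for 16 h at 37 C with test compounds in the presence of human liver microsomes and NADPH (both 0.5 mg/mL final); ATP-based CellTiter-Glo luminescence then reports viability.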

[5] = p53 small molecule agonists, cell-based qHTS assay: qHTS cell viability counter screen (AID 1963581); further: nearly all actives have a fitted effect of over 45% in size
How it was run: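 Following 5 h attachment, HCT-116 p53RE-bla cells took up compound for 16 h at 37 C; the reporter was read with B/G FRET substrate (2 h RT), and viability then via CellTiter-Glo ATP luminescence.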

[6] = biological target: 5-hydroxytryptamine receptor 2A (Homo sapiens) (UniProt P28223); assay: 5-hydroxytryptamine receptor 2A (HTR2A) small molecule antagonists, cell-based qHTS assay (AID 1963586); further: nearly all actives have a fitted effect of over 45% in size
Sequence of 5-hydroxytryptamine receptor 2A (Homo sapiens) (P28223 whole entry, looked up): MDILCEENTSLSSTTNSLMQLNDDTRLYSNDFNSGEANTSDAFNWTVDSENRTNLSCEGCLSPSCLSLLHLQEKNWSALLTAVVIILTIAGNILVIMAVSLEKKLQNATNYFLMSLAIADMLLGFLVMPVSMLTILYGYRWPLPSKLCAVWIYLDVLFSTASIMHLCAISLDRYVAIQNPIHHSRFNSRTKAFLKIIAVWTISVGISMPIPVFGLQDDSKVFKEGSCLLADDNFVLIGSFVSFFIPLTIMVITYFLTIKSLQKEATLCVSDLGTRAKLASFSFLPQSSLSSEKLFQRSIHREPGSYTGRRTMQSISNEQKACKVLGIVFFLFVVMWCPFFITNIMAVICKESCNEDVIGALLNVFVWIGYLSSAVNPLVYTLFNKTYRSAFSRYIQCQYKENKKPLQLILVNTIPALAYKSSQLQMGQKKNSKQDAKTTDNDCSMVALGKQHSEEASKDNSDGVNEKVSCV
How it was run: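 Antagonist-mode intracellular calcium assay: DOI (4 nM) added after 5 min compound pre-incubation at room temperature to dye-loaded HTR2A-CHO cells. Fluorescence followed for 3 min, sampled every second.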

[7] = biological target: 5-hydroxytryptamine receptor 2A (Homo sapiens) (UniProt P28223); assay: 5-hydroxytryptamine receptor 2A (HTR2A) small molecule agonists, cell-based qHTS assay (AID 1963587); further: nearly all actives have a fitted effect of over 30% in size
How it was run: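 Kinetic calcium-flux fluorescence (2 min, 1 sec intervals) after compound addition in agonist mode. HTR2A-CHO cells were cultured 18 h, then dye-loaded 1 h at 37 C.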

[8] = biological target: Muscarinic acetylcholine receptor M1 (Homo sapiens) (UniProt P11229); assay: Cholinergic receptor muscarinic 1 (CHRM1) small molecule antagonists, cell-based qHTS assay (AID 1963588); further: nearly all actives have a fitted effect of over 40% in size; further: potency means the concentration at half of the fitted maximal effect
Sequence of Muscarinic acetylcholine receptor M1 (Homo sapiens) (P11229 whole entry, looked up): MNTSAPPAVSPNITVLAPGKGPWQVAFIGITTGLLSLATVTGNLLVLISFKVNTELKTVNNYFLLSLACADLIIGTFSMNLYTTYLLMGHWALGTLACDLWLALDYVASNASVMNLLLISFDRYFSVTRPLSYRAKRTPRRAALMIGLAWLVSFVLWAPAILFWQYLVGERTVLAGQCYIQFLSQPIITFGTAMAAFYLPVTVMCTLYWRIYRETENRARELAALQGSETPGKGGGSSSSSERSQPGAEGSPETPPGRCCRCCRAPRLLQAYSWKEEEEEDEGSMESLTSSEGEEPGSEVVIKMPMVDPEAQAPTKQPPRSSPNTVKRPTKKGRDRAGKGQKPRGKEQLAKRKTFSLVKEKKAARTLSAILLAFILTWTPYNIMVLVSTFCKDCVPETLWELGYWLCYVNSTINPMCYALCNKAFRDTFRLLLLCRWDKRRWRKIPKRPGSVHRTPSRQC
How it was run: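 CHRM1-CHO calcium-flux assay, antagonist mode. Cells were seeded 18 h, dye-loaded 1 h at 37 C and given compound for 5 min at RT, then acetylcholine was added at 50nM. FDSS fluorescence was read 3 min; 15 concentrations, three runs.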

[9] = biological target: Muscarinic acetylcholine receptor M1 (Homo sapiens) (UniProt P11229); assay: Cholinergic receptor muscarinic 1 (CHRM1) small molecule agonists, cell-based qHTS assay (AID 1963589); further: nearly all actives have a fitted effect of over 35% in size
How it was run: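 Measures agonist-induced intracellular calcium rise. Stable human CHRM1 CHO line, 1 h dye load at 37 C, compounds from DMSO, kinetic fluorescence read.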

[10] = cAMP Responsive Elements (CRE) small molecule antagonists, cell-based qHTS assay (AID 1963591; active means well fitted inhibition curve with a large enough effect in the signal ratio in the repeat runs, not every such curve was filed as active; the % refers to the signal ratio)
How it was run: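 HEK293T cells carrying a CRE-driven beta-lactamase reporter receive compound and NKH477 (0.25 uM final) for 3 h. Fluorescence from LiveBLAzer B/G FRET substrate is read after 2 h at room temperature.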

[11] = biological target: Beta-2 adrenergic receptor (Homo sapiens) (UniProt P07550); assay: Adrenergic beta2 receptor (ADRB2) small molecule antagonists, cell-based qHTS assay (AID 1963592); further: series mostly up to about 92 µM; nearly all actives have a fitted effect of over 50% in size
Sequence of Beta-2 adrenergic receptor (Homo sapiens) (P07550 whole entry, looked up): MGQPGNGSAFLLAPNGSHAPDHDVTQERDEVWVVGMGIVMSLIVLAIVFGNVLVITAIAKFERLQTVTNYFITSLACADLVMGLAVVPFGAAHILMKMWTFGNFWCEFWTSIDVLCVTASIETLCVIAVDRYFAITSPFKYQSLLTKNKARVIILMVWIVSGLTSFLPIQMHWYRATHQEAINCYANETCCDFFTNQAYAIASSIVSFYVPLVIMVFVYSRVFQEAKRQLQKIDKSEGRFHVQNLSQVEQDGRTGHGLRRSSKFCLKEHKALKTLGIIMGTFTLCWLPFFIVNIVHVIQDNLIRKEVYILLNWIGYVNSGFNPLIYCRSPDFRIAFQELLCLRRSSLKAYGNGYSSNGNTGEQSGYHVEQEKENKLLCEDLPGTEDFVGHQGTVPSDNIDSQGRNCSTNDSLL
How it was run: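 Cells (CHO, stable ADRB2 overexpression) incubated 18-20hr at 37C; compounds added from DMSO; agonist mix (1nM isoproterenol, 100uM IBMX, 25uM Ro-20-1724) added; 0.5hr RT; d2-cAMP and anti-cAMP-cryptate added; 1hr RT; 665/615 nm read.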

[12] = biological target: D(2) dopamine receptor (Homo sapiens) (UniProt P14416); assay: Dopamine D2 receptor (DRD2) small molecule agonists, cell-based qHTS assay (AID 1963594); further: nearly all actives have a fitted effect of over 35% in size
Sequence of D(2) dopamine receptor (Homo sapiens) (P14416 whole entry, looked up): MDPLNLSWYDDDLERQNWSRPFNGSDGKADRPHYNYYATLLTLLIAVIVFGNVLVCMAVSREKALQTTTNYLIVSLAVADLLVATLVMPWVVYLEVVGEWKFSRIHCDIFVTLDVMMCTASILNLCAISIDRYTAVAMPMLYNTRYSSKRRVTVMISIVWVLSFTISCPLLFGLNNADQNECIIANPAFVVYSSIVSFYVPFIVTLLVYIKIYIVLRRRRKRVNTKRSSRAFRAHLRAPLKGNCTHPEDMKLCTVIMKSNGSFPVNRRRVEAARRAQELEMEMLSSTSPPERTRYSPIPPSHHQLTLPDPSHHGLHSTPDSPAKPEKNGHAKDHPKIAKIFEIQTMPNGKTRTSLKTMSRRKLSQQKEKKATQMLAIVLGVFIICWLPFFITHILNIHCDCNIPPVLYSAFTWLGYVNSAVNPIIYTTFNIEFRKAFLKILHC
How it was run: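 cAMP accumulation in DRD2-HEK293 cells measured by HTRF after 1 h detection; compounds added 10 min before NKH477 (200nM […]) forskolin-analogue stimulation, 30 min at room temperature, with Ro20-1724 present at 0.1 mM final.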

[13] = biological target: D(2) dopamine receptor (Homo sapiens) (UniProt P14416); assay: Dopamine D2 receptor (DRD2) small molecule antagonists, cell-based qHTS assay (AID 1963595; active means well fitted inhibition curve with a large enough effect in the signal ratio in the repeat runs, with a control signal flat; the % refers to the signal ratio)
How it was run: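 Readout: HTRF cAMP, cAMP-d2 competing with cellular cAMP for anti-cAMP cryptate, read after 1 h. Cells: DRD2-HEK293. Conditions: 0.1 mM Ro20-1724, 12 nM quinpirole, 200 nM NKH477, 30 min RT.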

[14] = p53 small molecule agonists, cell-based qHTS assay with human liver microsomes (AID 1963577)
How it was run: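 Compounds act here after metabolic activation: human liver microsomes and NADPH, both at 0.5 mg/mL final, were co-added to p53RE-bla cells. Incubation ran 16 h at 37 C, followed by LiveBLAzer detection.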

[15] = p53 small molecule agonists, cell-based qHTS assay with rat liver microsomes (AID 1963578)
How it was run: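 Read-out is beta-lactamase reporter fluorescence (LiveBLAzer, 2 h, room temperature, dark) in p53RE-bla cells treated 16 h at 37 C with compound, rat liver microsomes and NADPH, both 0.5 mg/mL final.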

[16] = p53 small molecule agonists, cell-based qHTS assay with rat liver microsomes: qHTS cell viability counter screen (AID 1963580); further: nearly all actives have a fitted effect of over 45% in size
How it was run: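 HCT-116 p53RE-bla, 4,000 cells/well, 5 h pre-incubation; cpd + rat liver microsomes 0.5 mg/mL + NADPH 0.5 mg/mL (final); 16 h, 37 C; CellTiter-Glo, 30 min RT; luminescence.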

[17] = p53 small molecule agonists, cell-based qHTS assay (AID 1963582; active means well fitted activation curve with a large enough effect in the signal ratio in the repeat runs, not every such curve was filed as active; the % refers to the signal ratio)
How it was run: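 In this cell-based concentration-response screen, a p53 response element drives beta-lactamase; cells received DMSO-borne compounds after 5 h culture and were incubated a further 16 h before FRET substrate development.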

[18] = cAMP Responsive Elements (CRE) small molecule agonists, cell-based qHTS assay (AID 1963590)
How it was run: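 A CRE-responsive beta-lactamase reporter in HEK 293T cells was used. Treatment ran 3 h at 37 C; detection used LiveBLAzer B/G FRET substrate for 2 h at room temperature.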

[19] = biological target: Beta-2 adrenergic receptor (Homo sapiens) (UniProt P07550); assay: Adrenergic beta2 receptor (ADRB2) small molecule agonists, cell-based qHTS assay (AID 1963593);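 further: CHO cells stably overexpressing human ADRB2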
How it was run: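 CHO cells stably over-expressing ADRB2 were plated overnight at 37C, then dosed with compounds plus a stimulation mix containing 100uM IBMX and 25uM Ro-20-1724 for 0.5hr at room temperature. cAMP was measured by HTRF competition, 1hr.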

[20] = biological target: KiSS-1 receptor (Homo sapiens) (UniProt Q969F8); assay: Human kisspeptin (KISS1R) small molecule agonists, calcium flux assay in KISS1R-HEK293 cells (AID 1920064; active means well fitted curve in the direction sought with a large enough effect in the repeat runs; an effect the other way counts as inactive or inconclusive)
Sequence of KiSS-1 receptor (Homo sapiens) (Q969F8 whole entry, looked up): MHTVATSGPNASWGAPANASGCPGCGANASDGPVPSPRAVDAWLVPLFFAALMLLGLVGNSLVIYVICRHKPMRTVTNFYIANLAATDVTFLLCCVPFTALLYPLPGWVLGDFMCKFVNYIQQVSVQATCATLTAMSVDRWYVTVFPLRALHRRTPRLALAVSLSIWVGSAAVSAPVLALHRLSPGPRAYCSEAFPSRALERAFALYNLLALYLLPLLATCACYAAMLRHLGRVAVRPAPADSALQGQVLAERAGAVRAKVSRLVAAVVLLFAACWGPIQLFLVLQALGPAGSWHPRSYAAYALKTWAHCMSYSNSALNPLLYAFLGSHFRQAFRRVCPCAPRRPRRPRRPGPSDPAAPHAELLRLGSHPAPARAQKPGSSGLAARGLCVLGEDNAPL
How it was run: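 Kinetic calcium assay, 1 s sampling over 3 min at Ex/Em 480/540, in HEK293 cells engineered with human KISS1R; compounds delivered in DMSO after 1 h dye loading.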
On the % scale 0 is the no-effect control and ±100 the full control effect.

CC(C)O
inactive: Potency [1] | Potency [2] | Potency [3] | Potency [4] | Potency [5] | Potency [6] | Potency [7] | Potency [8] | Potency [9] | Potency [10] | Potency [11] | Potency [12] | Potency [13]

CC(C)=CCCC(C)CCOC=O (stereo not drawn)
inactive: Potency [1] | Potency [2] | Potency [3] | Potency [14] | Potency [15] | Potency [4] | Potency [16] | Potency [5] | Potency [17] | Potency [7] | Potency [8] | Potency [9] | Potency [18] | Potency [10] | Potency [11] | Potency [19] | Potency [12] | Potency [13]

O=C1c2ccccc2C(=O)N1CCc1noc(-c2ccc(CN3CCCCCC3)s2)n1
inactive: Potency [1] | Potency [2] | Potency [3] | Potency [14] | Potency [15] | Potency [4] | Potency [16] | Potency [5] | Potency [6] | Potency [7] | Potency [9] | Potency [11]
active: Potency [8] 273 nM

CCCCC(CC)COC(=O)c1ccccc1C(=O)O (stereo not drawn)
inactive: Potency [1] | Potency [2] | Potency [3] | Potency [4] | Potency [16] | Potency [7] | Potency [9]

CCc1cccc(N(C)C(N)=Nc2cccc3ccccc23)c1
inactive: Potency [1] | Potency [2] | Potency [20] | Potency [14] | Potency [15] | Potency [4] | Potency [5] | Potency [17] | Potency [7] | Potency [8] | Potency [10] | Potency [11] | Potency [19] | Potency [12] | Potency [13]

CCN(CCC#N)c1ccc(N=Nc2c(Cl)cc([N+](=O)[O-])cc2Cl)cc1
inactive: Potency [1] | Potency [2] | Potency [20] | Potency [14] | Potency [4] | Potency [16] | Potency [5] | Potency [17] | Potency [6] | Potency [7] | Potency [8] | Potency [9] | Potency [18] | Potency [10] | Potency [11] | Potency [12] | Potency [13]

CCC(Cl)CC(Cl)C(Cl)C(Cl)C(Cl)C(C)Cl (stereo not drawn)
inactive: activity change, negative = cytotoxicity [1] 2.55% [at 19 µM] | activity change [2] -1.19% [at 11.8 µM, hits give high values] | activation [3] 0.622% [at 11.8 µM] | activity change, negative = cytotoxicity [4] -1.84% [at 13.5 µM] | activity change, negative = cytotoxicity [16] -14% [at 13.5 µM] | activity change, negative = cytotoxicity [5] -23.5% [at 13.5 µM] | activity, negative = inhibition [6] -18.7% [at 12.7 µM] | activation [7] -1.32% [at 15.9 µM] | activity, negative = inhibition [8] -3.76% [at 12.6 µM] | activation [9] -0.121% [at 15.8 µM] | activity change, negative = inhibition [10] 6.46% [at 18.9 µM] | activity change, negative = inhibition [11] -8.4% [at 19 µM] | activation [12] -1.17% [at 19 µM] | activity change, negative = inhibition [13] -0.674% [at 18.9 µM]

CCCCC(CC)CNC(=O)CC(C)OC(=O)CCC(=O)O (stereo not drawn)
inactive: Potency [1] | Potency [2] | Potency [3] | Potency [15] | Potency [4] | Potency [16] | Potency [17] | Potency [6] | Potency [7] | Potency [8] | Potency [9] | Potency [18] | Potency [10] | Potency [11] | Potency [12] | Potency [13]

CCCCCCCC/C=C\CCCCCCCC(=O)OCCOC(=O)CCCCCCC/C=C\CCCCCCCC
inactive: Potency [1] | Potency [2] | Potency [3] | Potency [14] | Potency [15] | Potency [4] | Potency [16] | Potency [5] | Potency [6] | Potency [7] | Potency [8] | Potency [9] | Potency [18] | Potency [11] | Potency [13]
